Reference: the supplement of paper PMC8728848
The full list was thinned out, with the strongest signals kept by preference.

How the values were obtained:
Test in all cases: glycan array binding signal (z-score within array); higher = stronger binding
Details in all cases: glycan notation: IUPAC condensed, linker removed
[1] = molecular target: Fuc(a1-2)Gal(b1-4)GlcNAc(b1-3)Gal(b1-4)GlcNAc(b1-2)Man(a1-3)[Fuc(a1-2)Gal(b1-4)GlcNAc(b1-3)Gal(b1-4)GlcNAc(b1-2)Man(a1-6)]Man(b1-4)GlcNAc(b1-4)GlcNAc
How it was run: (§1)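 The binding signal is a Z-score computed within each array and averaged over linkers. Arrays of the same protein sequence at different concentrations or buffers were also averaged together. Data originate from 3228 arrays in the Consortium for Functional Glycomics database, kept only where the protein sequence was available.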

[2] = molecular target: Fuc(a1-2)[Gal(a1-3)]Gal(b1-4)GlcNAc
How it was run: as §1

[3] = molecular target: Fuc(a1-2)[Gal(a1-3)]Gal(b1-4)GlcNAc(b1-2)Man
How it was run: as §1

[4] = molecular target: Fuc(a1-2)[Gal(a1-3)]Gal(b1-4)GlcNAc(b1-6)GalNAc
How it was run: as §1

[5] = molecular target: Fuc(a1-2)[Gal(a1-3)]Gal(b1-4)[Fuc(a1-3)]GlcNAc(b1-3)GalNAc
How it was run: as §1

[6] = molecular target: Fuc(a1-2)[GalNAc(a1-3)]Gal(b1-4)GlcNAc(b1-2)Man(a1-3)[Fuc(a1-2)[GalNAc(a1-3)]Gal(b1-4)GlcNAc(b1-2)Man(a1-6)]Man(b1-4)GlcNAc(b1-4)[Fuc(a1-6)]GlcNAc
How it was run: as §1

[7] = molecular target: Fuc(a1-3)[Gal(b1-4)]GlcNAc(b1-3)Gal(b1-4)[Fuc(a1-3)]GlcNAc(b1-3)Gal(b1-4)[Fuc(a1-3)]GlcNAc
How it was run: as §1

[8] = molecular target: Fuc(a1-3)[Gal(b1-4)]GlcNAc6S
How it was run: as §1

[9] = molecular target: Fuc(a1-3)[Gal3S(b1-4)]GlcNAc6S
How it was run: as §1

Fuc(a1-4)GlcNAc = molecular target: Fuc(a1-4)GlcNAc
How it was run: as §1

Gal(a1-3)Gal = molecular target: Gal(a1-3)Gal
How it was run: as §1

Gal(b1-3)GalNAc = molecular target: Gal(b1-3)GalNAc
How it was run: as §1

[10] = molecular target: Gal(b1-3)GlcNAc(b1-2)Man(a1-3)[Gal(b1-3)GlcNAc(b1-2)Man(a1-6)]Man(b1-4)GlcNAc(b1-4)GlcNAc
How it was run: as §1

[11] = molecular target: Gal(b1-3)GlcNAc(b1-3)Gal(b1-4)GlcNAc(b1-3)Gal(b1-4)GlcNAc(b1-2)[Gal(b1-3)GlcNAc(b1-3)Gal(b1-4)GlcNAc(b1-3)Gal(b1-4)GlcNAc(b1-6)]Man(a1-6)[Gal(b1-3)GlcNAc(b1-3)Gal(b1-4)GlcNAc(b1-3)Gal(b1-4)GlcNAc(b1-2)Man(a1-3)]Man(b1-4)GlcNAc(b1-4)[Fuc(a1-6)]GlcNAc
How it was run: as §1

[12] = molecular target: Gal(b1-3)[Fuc(a1-4)]GlcNAc(b1-2)Man
How it was run: as §1

[13] = molecular target: Gal(b1-3)[Fuc(a1-4)]GlcNAc(b1-3)Gal(b1-3)[Fuc(a1-4)]GlcNAc
How it was run: as §1

Gal(b1-4)Gal = molecular target: Gal(b1-4)Gal
How it was run: as §1

[14] = molecular target: Gal(b1-4)GlcNAc(b1-2)[Gal(b1-4)GlcNAc(b1-6)]Man(a1-6)[GlcNAc(b1-4)][Gal(b1-4)GlcNAc(b1-2)[Gal(b1-4)GlcNAc(b1-4)]Man(a1-3)]Man(b1-4)GlcNAc(b1-4)[Fuc(a1-6)]GlcNAc
How it was run: as §1

[15] = molecular target: Gal(b1-4)GlcNAc(b1-3)Gal(b1-4)GlcNAc(b1-2)[Gal(b1-4)GlcNAc(b1-3)Gal(b1-4)GlcNAc(b1-6)]Man(a1-6)[Gal(b1-4)GlcNAc(b1-3)Gal(b1-4)GlcNAc(b1-2)Man(a1-3)]Man(b1-4)GlcNAc(b1-4)GlcNAc
How it was run: as §1

[16] = molecular target: Gal(b1-4)GlcNAc(b1-3)Gal(b1-4)GlcNAc(b1-3)GalNAc
How it was run: as §1

[17] = molecular target: Gal(b1-4)GlcNAc(b1-3)Gal(b1-4)GlcNAc(b1-3)[Gal(b1-4)GlcNAc(b1-3)Gal(b1-4)GlcNAc(b1-6)]GalNAc
How it was run: as §1

[18] = molecular target: Gal(b1-4)GlcNAc(b1-3)Gal(b1-4)[Fuc(a1-3)]GlcNAc(b1-3)Gal(b1-4)[Fuc(a1-3)]GlcNAc
How it was run: as §1

[19] = molecular target: Gal(b1-4)GlcNAc(b1-3)[Gal(b1-4)GlcNAc(b1-6)]Gal(b1-4)GlcNAc
How it was run: as §1

[20] = molecular target: Gal(b1-4)GlcNAc(b1-3)[GlcNAc(b1-6)]Gal(b1-4)GlcNAc
How it was run: as §1

Gal3S(b1-4)Glc6S = molecular target: Gal3S(b1-4)Glc6S
How it was run: as §1

[21] = molecular target: GalNAc(b1-4)GlcNAc(b1-2)Man
How it was run: as §1

GalNAc(b1-4)GlcNAc6S = molecular target: GalNAc(b1-4)GlcNAc6S
How it was run: as §1

GlcA(b1-3)GlcNAc = molecular target: GlcA(b1-3)GlcNAc
How it was run: as §1

[22] = molecular target: GlcNAc(a1-3)Gal(b1-4)GlcNAc
How it was run: as §1

[23] = molecular target: GlcNAc(b1-2)[GlcNAc(b1-6)]Man(a1-6)[GlcNAc(b1-4)][GlcNAc(b1-2)Man(a1-3)]Man(b1-4)GlcNAc(b1-4)GlcNAc
How it was run: as §1

GlcNAc(b1-3)Man = molecular target: GlcNAc(b1-3)Man
How it was run: as §1

Kdn(a2-3)Gal(b1-3)GlcNAc = molecular target: Kdn(a2-3)Gal(b1-3)GlcNAc
How it was run: as §1

[24] = molecular target: Man(a1-2)Man(a1-2)Man(a1-3)Man
How it was run: as §1

[25] = molecular target: Man(a1-2)Man(a1-6)[Man(a1-3)]Man(a1-6)[Man(a1-2)Man(a1-2)Man(a1-3)]Man
How it was run: as §1

Man(a1-3)[Man(a1-6)]Man = molecular target: Man(a1-3)[Man(a1-6)]Man
How it was run: as §1

[26] = molecular target: Man(a1-3)[Man(a1-6)]Man(b1-4)GlcNAc(b1-4)GlcNAc
How it was run: as §1

Man(b1-4)GlcNAc = molecular target: Man(b1-4)GlcNAc
How it was run: as §1

[27] = molecular target: Neu5Ac(a2-3)Gal(b1-3)GalNAc6S
How it was run: as §1

[28] = molecular target: Neu5Ac(a2-3)Gal(b1-3)GlcNAc
How it was run: as §1

Neu5Ac(a2-3)Gal(b1-4)Glc = molecular target: Neu5Ac(a2-3)Gal(b1-4)Glc
How it was run: as §1

[29] = molecular target: Neu5Ac(a2-3)Gal(b1-4)GlcNAc(b1-2)Man
How it was run: as §1

[30] = molecular target: Neu5Ac(a2-3)Gal(b1-4)GlcNAc(b1-3)Gal(b1-4)GlcNAc(b1-3)[Neu5Ac(a2-3)Gal(b1-4)GlcNAc(b1-3)Gal(b1-4)GlcNAc(b1-6)]GalNAc
How it was run: as §1

[31] = molecular target: Neu5Ac(a2-3)Gal(b1-4)GlcNAc(b1-6)[Gal(b1-3)]GalNAc
How it was run: as §1

[32] = molecular target: Neu5Ac(a2-3)Gal(b1-4)[Fuc(a1-3)]GlcNAc(b1-2)Man
How it was run: as §1

[33] = molecular target: Neu5Ac(a2-3)Gal(b1-4)[Fuc(a1-3)]GlcNAc(b1-6)[Neu5Ac(a2-3)Gal(b1-3)]GalNAc
How it was run: as §1

[34] = molecular target: Neu5Ac(a2-3)GalNAc(b1-4)GlcNAc
How it was run: as §1

[35] = molecular target: Neu5Ac(a2-3)[Neu5Ac(a2-6)]GalNAc
How it was run: as §1

[36] = molecular target: Neu5Ac(a2-6)GlcNAc(b1-4)GlcNAc
How it was run: as §1

Neu5Ac(a2-8)Neu5Ac = molecular target: Neu5Ac(a2-8)Neu5Ac
How it was run: as §1

[37] = molecular target: Neu5Ac9Ac(a2-3)Gal(b1-4)GlcNAc
How it was run: as §1

[38] = molecular target: Neu5Gc(a2-8)Neu5Gc(a2-3)Gal(b1-4)GlcNAc
How it was run: as §1

B1: Mermaid3 (Stilbonema majum) (protein)
chain: MGSSHHHHHHSSGLVPRGSHMAASGWLRSPQGTVVKLYRRSLSWSKADEFCKDVDGRLVVDRTADMHLFLIKNVLKEKKSRVWVGLRRTASHSRTWIWSDGTRQNEGDLDANLWLRDEPNDAAGEEECALFMYSPWEKAWGLNDYLCRGGCRNYQFICEKWIR
glycan array binding signal (z-score) [1]: 0.368 | glycan array binding signal (z-score) [2]: -0.174 | glycan array binding signal (z-score) [3]: -0.175 | glycan array binding signal (z-score) [4]: -0.383 | glycan array binding signal (z-score) [5]: -0.592 | glycan array binding signal (z-score) [6]: 0.166 | glycan array binding signal (z-score) [7]: -0.463 | glycan array binding signal (z-score) [8]: 3.67 | glycan array binding signal (z-score) [9]: -0.521 | glycan array binding signal (z-score) (Fuc(a1-4)GlcNAc): 1.39 | glycan array binding signal (z-score) (Gal(a1-3)Gal): -0.579 | glycan array binding signal (z-score) (Gal(b1-3)GalNAc): 0.892 | glycan array binding signal (z-score) [10]: -0.627 | glycan array binding signal (z-score) [11]: 5.6 | glycan array binding signal (z-score) [12]: 0.676 | glycan array binding signal (z-score) [13]: -0.634 | glycan array binding signal (z-score) (Gal(b1-4)Gal): 6.72 | glycan array binding signal (z-score) [14]: -0.562 | glycan array binding signal (z-score) [15]: 3.51 | glycan array binding signal (z-score) [16]: -0.185 | glycan array binding signal (z-score) [17]: -0.118 | glycan array binding signal (z-score) [18]: -0.554 | glycan array binding signal (z-score) [19]: -0.074 | glycan array binding signal (z-score) [20]: 4.93 | glycan array binding signal (z-score) (Gal3S(b1-4)Glc6S): -0.077 | glycan array binding signal (z-score) [21]: -0.708 | glycan array binding signal (z-score) (GalNAc(b1-4)GlcNAc6S): 3.6 | glycan array binding signal (z-score) (GlcA(b1-3)GlcNAc): 1.68 | glycan array binding signal (z-score) [22]: 1.05 | glycan array binding signal (z-score) [23]: -0.397 | glycan array binding signal (z-score) (GlcNAc(b1-3)Man): 5.11 | glycan array binding signal (z-score) (Kdn(a2-3)Gal(b1-3)GlcNAc): -0.708 | glycan array binding signal (z-score) [24]: -0.704 | glycan array binding signal (z-score) [25]: -0.681 | glycan array binding signal (z-score) (Man(a1-3)[Man(a1-6)]Man): 0.678 | glycan array binding signal (z-score) [26]: -0.62 | glycan array binding signal (z-score) (Man(b1-4)GlcNAc): 4.76 | glycan array binding signal (z-score) [27]: -0.112 | glycan array binding signal (z-score) [28]: -0.277 | glycan array binding signal (z-score) (Neu5Ac(a2-3)Gal(b1-4)Glc): 0.506 | glycan array binding signal (z-score) [29]: 4.26 | glycan array binding signal (z-score) [30]: -0.289 | glycan array binding signal (z-score) [31]: 4.77 | glycan array binding signal (z-score) [32]: -0.553 | glycan array binding signal (z-score) [33]: -0.153 | glycan array binding signal (z-score) [34]: 0.426 | glycan array binding signal (z-score) [35]: 4.44 | glycan array binding signal (z-score) [36]: -0.709 | glycan array binding signal (z-score) (Neu5Ac(a2-8)Neu5Ac): -0.57 | glycan array binding signal (z-score) [37]: -0.2 | glycan array binding signal (z-score) [38]: -0.787
